# Results filed as inconclusive are left out. Entries that show only a call come without a potency. Calls of active or inactive are those of the source. The call rests on the fitted dose curve; in most records, active means well fitted inhibition curve with a large enough effect; inconclusive means small, poorly fitted or top-dose-only effect; inactive means flat fitted curve, though single readings scatter.
# Experiment: P-glycoprotein substrates identified in KB-8-5-11 adenocarcinoma cell line, qHTS therapeutic library screen (AID 1346987); further: nearly all actives have a fitted effect of over 65% in size
# Settings: KB-8-5-11 (P-gp overexpressing) viability, CellTiter-Glo, 72 h; series mostly up to 44.5 µM
# How it was run: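 Steps: plate 500 KB-8-5-11 cells/well in DMEM + 10% FCS (colchicine removed); pin compounds in dose-response; incubate 72 h, 37 degree C, 5% CO2; add CellTiter-Glo, 5 min; read luminescence.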
# Potency means the concentration at half of the fitted maximal effect.
row,SMILES,Potency
1,CCC(=O)Oc1ccc2c(c1)CC[C@@H]1[C@@H]2CC[C@]2(C)[C@@H](OC(=O)CC)CC[C@@H]12,10.3 µM (active)
2,CCCCCC(O)/C=C/C=O (stereo not drawn),inactive
3,CCOC(=O)COc1ccc2c(C)c(CCN(CC)CC)c(=O)oc2c1,inactive
4,CC(=O)O[C@H]1CC[C@@]2(C)C(=CC[C@H]3[C@@H]4CC[C@H](C(C)=O)[C@@]4(C)CC[C@@H]32)C1,inactive
5,C=C[C@]1(C)C[C@@H](OC(=O)CO)[C@]2(C)[C@H](C)CC[C@]3(CCC(=O)[C@H]32)[C@@H](C)[C@@H]1O,inactive
6,CCCC(CCC)C(N)=O,inactive
7,CO[C@H]1[C@@H](O)[C@H](N)[C@@H](O[C@H]2O[C@H]([C@H](C)N)CC[C@H]2N)[C@H](O)[C@@H]1N(C)C(=O)CN,inactive
8,NCCC[C@H](N)C(=O)O,inactive
9,C=C1CC2C3CCC4=CC(=O)C=C[C@]4(C)[C@@]3(F)[C@@H](O)C[C@]2(C)[C@@]1(O)C(=O)COC(C)=O (stereo partly drawn),inactive
10,O=C(Nc1ccc(/C=C/c2ccc(NC(=O)c3cc(S(=O)(=O)O)c4cccnc4c3O)cc2S(=O)(=O)O)c(S(=O)(=O)O)c1)c1cc(S(=O)(=O)O)c2cccnc2c1O,inactive
11,CO[C@H]1C[C@H](O[C@H]2[C@H](C)O[C@@H](O[C@@H]3/C(C)=C/C[C@@H]4C[C@@H](C[C@]5(C=C[C@H](C)[C@@H](C6CCCCC6)O5)O4)OC(=O)[C@@H]4C=C(C)[C@@H](O)[C@H]5OC/C(=C\C=C\[C@@H]3C)[C@]54O)C[C@@H]2OC)O[C@@H](C)[C@@H]1O,20.6 µM (active)
12,CN[C@@H]1CCc2[nH]c3ccc(C(N)=O)cc3c2C1,inactive
13,NCCCC[C@H](NC(=O)[C@@H]1CCCN1C(=O)[C@@H]1CSSC[C@H](N)C(=O)N[C@@H](Cc2ccc(O)cc2)C(=O)N[C@@H](Cc2ccccc2)C(=O)N[C@@H](CCC(N)=O)C(=O)N[C@@H](CC(N)=O)C(=O)N1)C(=O)NCC(N)=O,inactive
14,COc1cc2[nH]c(C)c(CCN3CCN(c4ccccc4)CC3)c2cc1OC,inactive
15,O=S(O)CO,inactive
16,NCCCC[C@H](NC(=O)[C@@H]1CCCN1C(=O)[C@@H]1CSSC[C@H](N)C(=O)N[C@@H](Cc2ccccc2)C(=O)N[C@@H](Cc2ccccc2)C(=O)N[C@@H](CCC(N)=O)C(=O)N[C@@H](CC(N)=O)C(=O)N1)C(=O)NCC(N)=O,inactive
17,CC(C)(C)CC(=O)OCC(=O)[C@@]12OC(C)(C)O[C@@H]1C[C@H]1[C@@H]3CCC4=CC(=O)C=C[C@]4(C)[C@@]3(F)[C@@H](O)C[C@@]12C,inactive

row,SMILES,Potency
1,O=C(O)c1ccccc1[O-].O=C(O)c1ccccc1[O-].[Zn+2],inactive
2,CCCCCCCCCCCCCCCCCC(=O)[O][Al],inactive
3,CCCC1([C@H](O)C/C=C/[C@H]2[C@H](O)CC(=O)[C@@H]2CCCCCCC(=O)OC)CCC1,inactive
4,C/C=C1\NC(=O)[C@H]2CSSCC/C=C/[C@H](CC(=O)N[C@H](C(C)C)C(=O)N2)OC(=O)C(C(C)C)NC1=O (stereo partly drawn),20.6 µM (active)
5,CCCCC(=O)O,inactive
6,O=C(Cn1c(=O)sc2ccc(Cl)cc21)N1CCN(CCO)CC1,inactive
7,CC1(S(=O)(=O)O)CC(=O)c2ccccc2C1=O (stereo not drawn),inactive
8,C[N+](C)(CCCCCC[N+](C)(C)C1c2ccccc2-c2ccccc21)C1c2ccccc2-c2ccccc21,inactive
9,COCC1=C(C(=O)OC(C)OC(=O)OC(C)C)N2C(=O)[C@@H](NC(=O)/C(=N\OC)c3csc(N)n3)[C@H]2SC1 (stereo partly drawn),inactive
10,CC(C)(C)NC(=O)[C@H]1CC[C@H]2[C@@H]3CC=C4C=C(C(=O)O)CC[C@]4(C)[C@H]3CC[C@]12C,inactive
11,CCCCCCCCCCCCCCCC(=O)OC/C=C(C)/C=C/C=C(C)/C=C/C1=C(C)CCCC1(C)C,inactive
12,NCCC(=O)[N-][C@@H](Cc1cnc[nH]1)C(=O)O.[Zn],inactive
13,C/C=C(/CC[C@@H](C)[C@H]1CC[C@H]2C3=CC[C@H]4[C@H](C)[C@@H](O)CC[C@]4(C)[C@H]3CC[C@]12C)C(C)C,inactive
14,CS(=O)(=O)Nc1cc2occ(NC=O)c(=O)c2cc1Oc1ccccc1,inactive
15,CCCCc1cc2c(=O)c(C(=O)OC)c[nH]c2cc1OCc1ccccc1,inactive
16,C[C@H]1C[C@@H]2[C@H]([C@@H](O)C[C@@]3(C)[C@H]2CC[C@]3(O)C(=O)COC(=O)CCC(=O)O)[C@@]2(C)C=CC(=O)C=C12,inactive

# — PubChem BioAssay (NCATS)
